Source: PubChem BioAssay (NCI)
The panel holds about 83,000 compounds, 20% with a hit somewhere; the sample as a whole holds those more often.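 Testing used 96-well plates and a 48-hour single-concentration exposure. Example: -40 means 40% of the starting cells died.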 A number with no mark means an inactive call. Activity calls are given as the source filed them.

These compounds were tested on HL-60(TB) leukemia (assay: NCI-60 one-dose screen, 48 h (100 = growth as untreated, 0 = no growth, -100 = all killed)). Conditions: 10 µM unless noted.
Procedure: Growth inhibition of the HL-60(TB) human tumor cell line is measured as a screen for anti-cancer activity. Cells are grown in 96 well plates and exposed to the test compound for 48 hours. Compounds are tested at a single concentration, which is 10^-5 M for most compounds. The reported endpoint is percent growth (GI% or GIPRCNT), where numbers from 0 - 100% represent growth inhibition, and numbers from -100% - 0 represent cell death. For example, a value of 40 represents 60% growth inhibition. A value of 0 means no net growth occurred over the course of the experiment. A value of -40 indicates 40% of cells at the beginning of the experiment died by the end of the experiment. A value of -100 means all cells are dead at the end of the experiment.
NCI-60 Human Tumor Cell Lines Screen was performed using the standard one-dose NCI protocol, which is described in more detail at https://dtp.cancer.gov/discovery_development/nci-60/default.htm.
Compounds with GIPRCNT values below 10 were considered active. Activity score was based on GIPRCNT using the following formula: […]
Score is 0 for GIPRCNT values of 100 or above, 50 for GIPRCNT values of 0, and 100 for GIPRCNT values of -100.

Structure (SMILES)	growth
COc1ccc2c(c1)CCCC21C(=O)Nc2c(Cl)cccc21 (stereo not given)	33.9%
C#CCNC(=O)[C@H](CC)[C@H]1CC[C@H](C)[C@H]([C@@H](C)[C@H](O)[C@H](C)C(=O)[C@H](CC)C2O[C@]3(C=CC(=O)[C@]4(CC[C@@](C)([C@H]5CC[C@](O)(CC)[C@H](C)O5)O4)O3)[C@H](C)C[C@@H]2C)O1 (stereo not given in full)	1.79% (active)
CCN(CC)c1ccc(/C=C(\C#N)c2cc3ccccc3[nH]2)cc1	45.6%
O=C1OCC2=C1C(c1cccc(C(F)(F)F)c1)c1cc3c(cc1N2CCO)CCC3 (stereo not given)	-25.2% (active)
COc1cc2c(/C=C3\C(=O)Nc4ccc(Br)cc43)c(Cl)n(C)c2cc1C	-13.1% (active)
C/C(=N\NC(=O)CSc1nc2ccccc2c(=O)n1Cc1ccc(S(N)(=O)=O)cc1)c1ccc(F)cc1	101%
COc1ccc(Cn2cc3c(c2)-c2oncc2CC3)cc1	24.5%
Cc1cc(C)nc(NC(N)=NCCc2ccccc2)n1	56.9%
Cc1cc(I)nc2ccccc12	88.8%
N=c1sc(Cc2ccc(Cl)cc2)cn1CC(=O)c1ccc(F)cc1	94.8%
COc1cc(/C=C/C(=O)c2cc(-c3ccccc3)ccc2O)cc(OC)c1OC	42.6%
C=C(CN1CCN(c2cccc(C(F)(F)F)n2)CC1)c1ccc(C(=O)Nc2ccccc2N)cc1	-27.4% (active)
NC(CC(=O)O)C(=O)OCc1ccccc1 (stereo not given)	101%
COC(=O)c1cccc2c1N(C)c1c(cccc1C(=O)OC)CC2	71.6%
CNc1ccc(Br)c2c1C(=O)c1ccccc1C2=O	97.1%
COc1cc(-c2cc(/C=C/C(=O)c3ccc4c(c3)OCO4)[nH]n2)cc(OC)c1OC	91.3%
CN(C)c1ccc2c(N(C)C)cc(N(C)C)nc2c1	92.1%
COc1cc(OC)cc(C2C3=C(COC3=O)Nc3cc(OC)ccc32)c1 (stereo not given)	1.71% (active)
COc1ccc2c(c1)sc1nc(-c3ccccc3)c(-c3ccsc3)n12	14.2%
COc1ccc(C[n+]2c3ccccc3n3c4ccc(N)cc4ccc32)c(OC)c1OC	-6.46% (active)

Structure (SMILES)	growth
CN=C(NC)N/N=C(C)\C=N\NC(=NC)NC	99%
c1ccc(CSc2ncccc2-c2nnc(SCCN3CCOCC3)o2)cc1	101%
CC1(C)C2CC=C(/C=N/NC(=O)C3CCC(=O)N3)C1C2 (stereo not given)	101%
CNC(=O)O/N=C(/C)c1ccc(Cl)cc1	92.1%
CCc1c(C(=O)N[C@@H](C(=O)OCc2ccccc2)C(C)O)[nH]c2ccc(Cl)cc12 (stereo not given in full)	122%
CCN(CC)CCCCNc1c2ccccc2[n+](C)c2c1[nH]c1ccccc12	22.7%
COc1cnc2c(c1)C(=O)c1c-2n(CCCn2ccnc2)c(=O)c2cc(Cl)ccc12	-26.1% (active)
C/C(=N\NC(=O)CSc1nc2ccccc2c(=O)n1CCc1ccc(S(N)(=O)=O)cc1)c1ccccn1	33.8%
CCNCCNc1cc(-c2cccc(C(F)(F)F)c2)c(C#N)c2nc3ccccc3n12	-58.7% (active)
COc1cc(-c2n/c(=C\c3c(O)[nH]c4cc(Cl)ccc34)cc3c2=Nc2ccccc2-3)cc(OC)c1OC	89.6%
Cn1cc(-c2noc(-c3cn(C)c4ncc(F)cc34)n2)c2cc(Cl)ccc21	82.6%
C=CC(=O)Nc1cccc(Oc2nc(Nc3ccc(N4CCN(C)CC4)cc3)nc3ccsc23)c1	-62% (active)
O=C1/C(=C/c2ccc3c(c2)OCO3)SC(=S)N1C1c2ccccc2Oc2ccccc21	86.1%
O=C(Nc1nc2ccc(F)cc2s1)c1cccnc1Nc1ccc(Cl)cc1Cl	26.5%
O=C(C(Br)C(Br)c1ccccc1)C(Br)C(Br)c1ccccc1 (stereo not given)	-49.7% (active)
CC1(C)[C@@H](O)CC[C@]2(C)[C@H]3CC[C@@H]4[C@H]5[C@H](c6cn(-c7ccccc7)nn6)CC[C@]5(CO)CC[C@@]4(C)[C@]3(C)CC[C@@H]12	74.8%
O=C1CN(Cc2ccc(C(=O)NO)cc2)C(=O)[C@@H](Cc2ccccc2)N1	130%
C[C@H]1OC(=O)/C=C/[C@@H](O)[C@@H](O)CCCCCCCC[C@@H]1O	99.6%
COc1ccn2c(C(C)=O)cc(C(=O)c3ccc4c(c3)Sc3ccccc3N4)c2c1	-9.97% (active)
O=c1[nH]c(=O)n(C2CC(O)C(CO)O2)cc1CO (stereo not given)	107%
